{"source": "PubChem BioAssay (Tox21)", "note": "“And” between values parts separate entries of the source, which are not always exact repeats. Equal entries are not always repeated. Results filed as inconclusive are left out. A call without a number means that no potency is given here. The source made the active and inactive calls. The call rests on the fitted dose curve; in most records, active means well fitted cell-killing curve with a large enough effect in the repeat runs; inconclusive means weak or mixed curves; inactive means flat fitted curve, though single readings scatter. Potency means the concentration at half of the fitted maximal effect."}
{"test": "qHTS assay to identify small molecule antagonists of the TGF-beta/Smad signaling pathway - cell viability counter screen (AID 1346824); further: nearly all actives have a fitted effect of over 50% in size", "details": "SBE-bla HEK293T viability, CellTiter-Glo luminescence; series mostly up to 76.8 µM; viability change, negative = cytotoxic: at the top concentration", "source_text": "U.S. Tox21 Program National Center for Advancing Translational Sciences [NCATS] NIH Chemical Genomics Center [NCGC] U.S. Environmental Protection Agency [EPA] National Institutes of Environmental Health Sciences [NIEHS] National Toxicology Program [NTP] U.S. Food and Drug Administration [FDA] Tox21 Assay Overview: Transforming growth factor beta (TGF-beta) superfamily consists of a large number of structurally related dimeric proteins that act as hormones or local mediators in regulating a wide range of biological functions. This superfamily includes TGF-betas themselves, the bone morphogenetic proteins (BMPs) and the activins. These ligands induce oligomerization of serine/threonine receptor kinases and phosphorylate the cytoplasmic signaling molecules of Smad protein family. CellSensor SBE-bla HEK 293T cell line (Life Technologies, Carlsbad, CA), responsive to TGF-beta was used to screen Tox21 10K compound library for identification of agonists/antagonists of the Smad signaling pathway. This cell line contains a beta-lactamase reporter gene under control of the Smad binding element (SBE) stably integrated into HEK 293T cells. Also cytotoxicity of the compounds was tested in parallel by measuring the cell viability using CellTiter-Glo assay system in the same wells.\nTox21 Assay Protocol Summary: SBE-bla HEK 293T cells were dispensed at 4,000/well in 5 uL of assay medium into black wall/clear-bottom 1536-well plates using a Multidrop Combi (ThermoFisher Scientific, Waltham, MA) dispenser. After the assay plates were incubated at 37 C and 5% CO2 for an overnight, 23 nL of compounds dissolved in DMSO, positive controls or DMSO only was transferred to the assay plate by a Pintool station (Kalypsys, San Diego, CA). Compound transfer was followed by the addition of 1 uL of 0.25 ng/mL TGF-beta1 or assay buffer using two separate tips of Flying Reagent Dispenser (FRD, Aurora Discovery, San Diego, CA). The assay plates were incubated at 37 C and 5% CO2 for 5 hr. One uL of LiveBLAzer B/G FRET substrate (Life Technologies) was added using a Flying Reagent Dispenser (FRD, Aurora Discovery, San Diego, CA) and the plates were incubated at room temperature for 2 hr. Fluorescence intensity (405 nm excitation, 460 nm and 530 nm emissions) was measured using an Envision plate reader (PerkinElmer, Shelton, CT). For cytotoxicity read, 4 uL of CellTiter-Glo reagent (Promega Corporation, Madison, WI) was added to each well of the assay plates using FRD. After 30 min incubation at room temperature, the luminescence intensity was measured using ViewLux plate reader (PerkinElmer)."}
{"smiles": "Clc1cccc(C(Cl)(Cl)Cl)n1", "Potency": "inactive"}
{"smiles": "C=CC(=O)OCC(CC)(COC(=O)C=C)COC(=O)C=C", "Potency": "inactive"}
{"smiles": "O=C1Nc2ccc(Cl)cc2C(c2ccccc2)=NC1O", "note": "(stereo not given)", "Potency": "inactive"}
{"smiles": "O=C1C(Cl)=C(Cl)C(=O)c2ccccc21", "Potency": "49.1 µM (active) and 49 µM (active)"}
{"smiles": "CCNc1nc(Cl)nc(NC(C)(C)C#N)n1", "Potency": "inactive"}
{"smiles": "CC(O)CN(CC(C)O)CC(C)O", "note": "(stereo not given)", "viability change, negative = cytotoxic": "7.6% (inactive)"}
{"smiles": "COc1ccc(O)c(C(C)(C)C)c1", "Potency": "inactive"}
{"smiles": "Nc1ncn[nH]1", "Potency": "inactive"}
{"smiles": "CCN(CC)C(=O)C(C)Oc1cccc2ccccc12", "note": "(stereo not given)", "Potency": "inactive"}
{"smiles": "N#Cc1nn(-c2c(Cl)cc(C(F)(F)F)cc2Cl)c(N)c1S(=O)C(F)(F)F", "note": "(stereo not given)", "viability change, negative = cytotoxic": "-8% [at 35.3 µM] (inactive)"}
{"smiles": "c1ccc2c(c1)Nc1ccccc1S2", "Potency": "inactive"}
{"smiles": "NC(=O)CN1CCCC1=O", "Potency": "inactive"}
{"smiles": "Nc1ccc([N+](=O)[O-])cc1N", "viability change, negative = cytotoxic": "10.1% (inactive)"}
{"smiles": "CCOP(=S)(OCC)OP(=S)(OCC)OCC", "Potency": "inactive"}
{"smiles": "CN(C)P(=O)(N(C)C)N(C)C", "Potency": "inactive"}
{"smiles": "ClC(Cl)(Cl)c1ccccc1", "Potency": "inactive"}
{"smiles": "CN(C)c1ccccc1", "Potency": "inactive"}
{"smiles": "O=[N+]([O-])c1ccc(Cl)c([N+](=O)[O-])c1", "Potency": "55.8 µM (active) and 34.7 µM (active)"}
{"smiles": "N#Cc1cccnc1", "Potency": "inactive"}
{"smiles": "CC(C)Nc1nc(Cl)nc(NC(C)C)n1", "Potency": "inactive"}
{"smiles": "CNC(=O)CSP(=S)(OC)OC", "Potency": "inactive"}
{"smiles": "CCC[CH2][Sn]([Cl])([Cl])[CH2]CCC", "Potency": "8.82 µM (active) and 13.8 µM (active)"}
{"smiles": "O=C(O)c1nn(Cc2ccc(Cl)cc2Cl)c2ccccc12", "Potency": "inactive"}
{"smiles": "O=C(O)CF", "Potency": "inactive"}
{"smiles": "N#CC(c1ccccc1)c1ccccc1", "Potency": "inactive"}
{"smiles": "CCCCCCCCCc1ccc(O)cc1", "Potency": "inactive"}
{"smiles": "C=CC(Cl)CCl", "note": "(stereo not given)", "Potency": "inactive"}
{"smiles": "S=c1[nH]c2ccccc2[nH]1", "Potency": "inactive"}
{"smiles": "CCC/C=N/O", "Potency": "inactive"}
{"smiles": "Cc1cccc(N=Nc2ccc(N(C)C)cc2)c1", "Potency": "inactive"}
{"smiles": "CC(C)COC(=O)c1ccccc1C(=O)OCC(C)C", "Potency": "inactive"}
{"smiles": "Cn1c(-c2ccccc2)cc(-c2ccccc2)[n+]1C", "Potency": "inactive"}
{"smiles": "O=[N+]([O-])c1ccc(Nc2ccccc2)cc1", "Potency": "inactive"}
{"smiles": "CNC(=O)Oc1cccc2c1OC(C)(C)C2", "Potency": "inactive"}
{"smiles": "CCCCOCC1CO1", "note": "(stereo not given)", "viability change, negative = cytotoxic": "-2.28% (inactive)"}
{"smiles": "CC(C)CON=O", "Potency": "inactive"}
{"smiles": "CCOC(=O)c1ccccc1N", "Potency": "inactive"}
{"smiles": "CS(=O)(=O)NC(=O)c1cc(Oc2ccc(C(F)(F)F)cc2Cl)ccc1[N+](=O)[O-]", "Potency": "inactive"}
{"smiles": "C[C@]12CC[C@H]3[C@@H](CCC4=CC(=O)CC[C@@H]43)[C@@H]1CC[C@@H]2O", "Potency": "inactive"}
{"smiles": "Clc1ccc(C(Cl)(Cl)Cl)cc1", "Potency": "inactive"}
